Here are results for 27 molecules from ChEMBL document CHEMBL1157539, “Thousands of chemical starting points for antimalarial lead identification” (Nature, 2010).

What all share (assay type): functional
Experiment [1] concerns Plasmodium falciparum. Description: GSK_TCMDC: Inhibition of Plasmodium falciparum 3D7 in whole red blood cells, using parasite LDH activity as an index of growth. Test compounds present at 2uM.
In experiment [2] the test system is Plasmodium falciparum. Description: GSK_TCMDC: Inhibition of Plasmodium falciparum Dd2 in whole red blood cells, using parasite LDH activity as an index of growth. Test compounds present at 2uM.
For a further experiment, the system named is HepG2. Description: GSK_TCMDC: Percent inhibition of human HepG2 cell line. Test compounds present at 10uM.

Several values for one entry are separate records, joined by “and”; a condition that tells them apart may be missing. Equal values may be shown once.

The Inhibition is the drop in the measured response relative to a control, in per cent. High values mean a response far below the control, low ones a response near the control. As to `O=C(Nc1cc(C(F)(F)F)cc(C(F)(F)F)c1)Nc1cc(C(F)(F)F)cc(C(F)(F)F)c1`, the Inhibition in the experiment on Plasmodium falciparum [1] amounted to 97%; with Plasmodium falciparum [2] it was 100%; with HepG2 it was 5%.

In the case of `O=C(/C=C/c1ccc(Cl)cc1)NCCCCCN1CCCC(C(=O)Nc2ccc(F)c(Cl)c2)C1` (stereo unspecified), the Inhibition with Plasmodium falciparum [1] is listed as 94%; in the experiment with Plasmodium falciparum [2] it was 6%; with HepG2, 27%.

With `O=C1Nc2cccc3c2C1(CCCN1CCC(c2c[nH]c4cc(C(F)(F)F)ccc24)CC1)CCC3` (stereo unspecified), the values for the Inhibition with Plasmodium falciparum [1], in the experiment with Plasmodium falciparum [2] and in the experiment on HepG2 were 89%, 37% and 91%, respectively.

Regarding `CNC(=O)C(C)N(c1ccc(Cl)cc1)c1nc(C(C)(C)C)cs1` (stereo unspecified), the Inhibition with Plasmodium falciparum [1] came to 99%; in the experiment with Plasmodium falciparum [2] it was 98%; in the experiment on HepG2, 0%.

As for `CC(C)CNCc1ccc(OCc2cccc(COc3ccc(CNCC(C)C)cc3I)c2)c(I)c1.Cl`, the Inhibition was determined as 98% in the experiment on Plasmodium falciparum [1], 84% with Plasmodium falciparum [2] and 23% with HepG2.

With `Fc1ccc(C=NN=c2cc[nH]c3ccccc23)cc1`, the Inhibition stood at 100% in the experiment with Plasmodium falciparum [1], 100% with Plasmodium falciparum [2] and 21% in the experiment with HepG2.

Take `CC1CN(Cc2ccc(-c3ccc(-c4nc5cc(F)ccc5[nH]4)cc3)cc2)CC(C)O1.O=C(O)C(F)(F)F` (stereo unspecified): the Inhibition was found to be 96% with Plasmodium falciparum [1], 93% in the experiment with Plasmodium falciparum [2] and 40% in the experiment with HepG2.

In the case of `Cc1cc(C2CCN(CCCCNC(=O)c3ccc(-c4ccc(C(F)(F)F)cc4)cc3)CC2)c(C)cc1OCCOC1CCCCO1` (stereo unspecified), the Inhibition came to 95% in the experiment with Plasmodium falciparum [1], 5% with Plasmodium falciparum [2] and 30% in the experiment with HepG2.

With `O=C(O)c1ccc(NC(=O)C2CC(=O)N(Cc3ccc(Cl)cc3)C(=Nc3ccc(Cl)cc3)S2)cc1` (stereo unspecified), the Inhibition is 99% in the experiment with Plasmodium falciparum [1], 95% in the experiment with Plasmodium falciparum [2] and 0% in the experiment with HepG2.

For `Cc1cnc(NCCc2ccc(F)cc2)nc1N[C@@H](CC(C)C)C(=O)Nc1ccccc1.O=C(O)C(F)(F)F`, the Inhibition is 87% with Plasmodium falciparum [1], 29% in the experiment with Plasmodium falciparum [2] and 19% in the experiment with HepG2.

Consider `CC(C)(C)c1ccc2oc(=O)n(C3CCN(C(=O)c4ccc([N+](=O)[O-])o4)CC3)c2c1`, for which the Inhibition worked out at 94% in the experiment on Plasmodium falciparum [1], 87% in the experiment with Plasmodium falciparum [2] and 0% in the experiment on HepG2.

Consider `CN1CCCc2ccc(NC(=O)C=Cc3ccc(-c4ccc(F)cc4F)o3)cc2C1.O=C(O)C(F)(F)F`, for which the Inhibition worked out at 98% with Plasmodium falciparum [1], 20% in the experiment on Plasmodium falciparum [2] and 8% in the experiment with HepG2.

For `O=C(NC1CCN(c2ccc(F)cc2[N+](=O)[O-])CC1)c1cccs1`, the Inhibition in the experiment on Plasmodium falciparum [1] amounted to 90%; in the experiment with Plasmodium falciparum [2], 91%; in the experiment on HepG2, 0%.

Turning to `Cc1[nH]c(C)c(-c2ccc(OCc3cc(F)cc(F)c3)nc2)c(=O)c1Cl`, the Inhibition with Plasmodium falciparum [1] is listed as 97%; in the experiment with Plasmodium falciparum [2] it was 97%; with HepG2, 20%.

On to `CNCCCNc1ccnc2cc(Cl)ccc12`, for which the Inhibition in the experiment on Plasmodium falciparum [1] was found to be 100%; with Plasmodium falciparum [2], 25%; with HepG2, 11%.

Regarding `COc1ccc2nccc(N3CCN(CCNCc4ccc5c(n4)NC(=O)CS5)CC3)c2n1.Cl`, the Inhibition in the experiment on Plasmodium falciparum [1] was 100%; in the experiment on Plasmodium falciparum [2] it was 67%; in the experiment on HepG2, 10%.

As to `COc1c(CN2CCOCC2)cccc1-c1cc2c(-c3ccc(C(=O)O)c(C(C)C)c3)ccnc2[nH]1.O=C(O)C(F)(F)F`, the figures for the Inhibition with Plasmodium falciparum [1], in the experiment with Plasmodium falciparum [2] and with HepG2 were 98%, 90% and 44%, respectively.

For `CC(C)c1ccc(NC(=O)c2ccc(C(=O)NC3CCN(CC4CCCCC4)CC3)cc2)cc1.O=C(O)C(F)(F)F`, the results for the Inhibition in the experiment on Plasmodium falciparum [1], in the experiment on Plasmodium falciparum [2] and in the experiment on HepG2 were 98%, 5% and 34%, respectively.

For `O=C(Nc1cccc(-c2cc(-c3c(Cl)cccc3Cl)no2)c1)c1cncc(-c2cccs2)c1`, the Inhibition with Plasmodium falciparum [1] came out at 91%; in the experiment on Plasmodium falciparum [2], 39%; in the experiment with HepG2, 0%.

As for `O=C(/C=C/c1ccccc1O)NCCCCCN1CCC(c2c[nH]c3ccccc23)CC1`, the Inhibition in the experiment with Plasmodium falciparum [1] is recorded as 95%; with Plasmodium falciparum [2] it was 1%; in the experiment on HepG2 it was 7%.

As to `CC(C)NCc1ccc(-c2ccc(CN3CCCC(c4ccccc4)C3)cc2)c(C(=O)NC2Cc3ccccc3C2)c1.O=C(O)C(F)(F)F` (stereo unspecified), the Inhibition with Plasmodium falciparum [1] amounted to 96%; in the experiment on Plasmodium falciparum [2], 64%; with HepG2, 41%.

Take `CCc1cc(N2CCN(c3ccccc3F)CC2)nc(SCc2ccc(C(=O)NC3CC3)o2)n1`: the figures for the Inhibition with Plasmodium falciparum [1], with Plasmodium falciparum [2] and in the experiment on HepG2 were 90%, 94% and 9%, respectively.

As for `Cl.Nc1nc(N)c2c(ccc3c2ccn3C2CCCCC2)n1`, the Inhibition was found to be 97% in the experiment with Plasmodium falciparum [1], 46% with Plasmodium falciparum [2] and 67% with HepG2.

On to `O=C(Nc1cccc(CN2CCCN(Cc3cccnc3)CC2)c1)c1ccc(Cl)c(Cl)c1.O=C(O)C(F)(F)F`, for which the figures for the Inhibition in the experiment with Plasmodium falciparum [1], in the experiment with Plasmodium falciparum [2] and in the experiment with HepG2 were 84%, 19% and 16%, respectively.

Consider `COc1cccc(-c2ccc(C(=O)NCC3CCCN(Cc4cccc(C(F)(F)F)c4)C3)s2)c1.O=C(O)C(F)(F)F` (stereo unspecified), for which the Inhibition in the experiment with Plasmodium falciparum [1] stood at 85%; with Plasmodium falciparum [2], 18%; with HepG2 it was 10%.

Turning to `COc1ccc2ncc(F)c(CCN3CC(O)C(CNCc4nc5c(cc4Cl)OCC(=O)N5)C3)c2n1.Cl` (stereo unspecified), the Inhibition in the experiment with Plasmodium falciparum [1] was 93% and 90%; in the experiment on Plasmodium falciparum [2] it was 23% and 15% and 30%; with HepG2 it was 12% and 13% and 5%.

As for `CCn1cc2c3c(cc(C(=O)N[C@@H](Cc4ccccc4)[C@H](O)CNC4CCOCC4)cc31)N(C)S(=O)(=O)CC2`, the Inhibition in the experiment on Plasmodium falciparum [1] is given as 98%; in the experiment with Plasmodium falciparum [2], 98%; in the experiment with HepG2 it was 0%.
